Test results from the supplement of paper PMC11732987, “Enantioselective OTUD7B fragment discovery through chemoproteomics screening and high-throughput optimisation” (Communications Chemistry, 2025).

Key:
Experiment in all cases: log2 ratio of Biotin-Ahx-Ub-VS probe labelling (fragment/DMSO); higher = less target engagement (more negative = stronger competition), active = hit call of the paper (q ≤ 0.05, log2 ratio ≤ -1)
Settings in all cases: compound concentration: 200 uM; treatment time: 3 h
ALG13 = target: T1, ALG13 (UniProt Q9NP73)
T1 sequence (whole entry): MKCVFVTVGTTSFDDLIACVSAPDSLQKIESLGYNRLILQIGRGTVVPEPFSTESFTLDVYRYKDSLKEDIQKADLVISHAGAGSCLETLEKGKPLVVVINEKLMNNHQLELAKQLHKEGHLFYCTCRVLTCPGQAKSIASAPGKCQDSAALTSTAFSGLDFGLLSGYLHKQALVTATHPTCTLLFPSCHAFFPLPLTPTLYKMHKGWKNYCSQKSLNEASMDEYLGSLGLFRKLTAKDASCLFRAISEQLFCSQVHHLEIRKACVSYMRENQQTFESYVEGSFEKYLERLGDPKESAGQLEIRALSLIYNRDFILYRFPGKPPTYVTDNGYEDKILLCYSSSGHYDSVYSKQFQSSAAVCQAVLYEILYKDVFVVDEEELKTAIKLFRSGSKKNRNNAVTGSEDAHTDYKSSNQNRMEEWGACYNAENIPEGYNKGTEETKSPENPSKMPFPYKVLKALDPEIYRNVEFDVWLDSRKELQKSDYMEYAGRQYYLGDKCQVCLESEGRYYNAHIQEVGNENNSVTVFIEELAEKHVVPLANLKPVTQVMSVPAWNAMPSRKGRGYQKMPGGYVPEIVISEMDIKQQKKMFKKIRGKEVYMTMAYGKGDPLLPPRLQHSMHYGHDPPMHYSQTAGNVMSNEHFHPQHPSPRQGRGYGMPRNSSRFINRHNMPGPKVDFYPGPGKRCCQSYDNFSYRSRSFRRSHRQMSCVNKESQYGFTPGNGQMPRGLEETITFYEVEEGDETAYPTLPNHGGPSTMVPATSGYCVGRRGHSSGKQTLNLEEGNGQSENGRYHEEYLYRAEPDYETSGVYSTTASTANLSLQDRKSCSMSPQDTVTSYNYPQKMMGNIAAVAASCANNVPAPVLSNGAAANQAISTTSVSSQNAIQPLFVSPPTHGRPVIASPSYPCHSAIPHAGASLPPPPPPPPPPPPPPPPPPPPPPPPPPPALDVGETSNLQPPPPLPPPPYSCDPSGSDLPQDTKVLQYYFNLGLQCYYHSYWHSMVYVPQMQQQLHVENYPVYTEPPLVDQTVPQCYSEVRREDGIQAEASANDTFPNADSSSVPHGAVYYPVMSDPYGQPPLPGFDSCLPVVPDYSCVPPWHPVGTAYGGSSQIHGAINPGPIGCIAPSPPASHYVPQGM
Method in brief: (§1)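 Lysate from HEK293T cells, 495 µg per sample in Tris/CHAPS/IGEPAL buffer with protease inhibitors, was treated for 3 h in triplicate with fragment at 200 µM or vehicle. Biotin-Ahx-Ub-VS was next added at 0.5 µM final for 1 h. The labelled DUBs were enriched with NeutrAvidin, digested with LysC and trypsin, and run by diaPASEF LC-MS/MS, with values given as average log2 fragment/vehicle ratios by unpaired t-test on global-median-normalised Spectronaut quantities of proteins with ≥2 unique peptides.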

ATXN3 = ATXN3 (UniProt P54252)
Sequence of ATXN3 (P54252 whole entry): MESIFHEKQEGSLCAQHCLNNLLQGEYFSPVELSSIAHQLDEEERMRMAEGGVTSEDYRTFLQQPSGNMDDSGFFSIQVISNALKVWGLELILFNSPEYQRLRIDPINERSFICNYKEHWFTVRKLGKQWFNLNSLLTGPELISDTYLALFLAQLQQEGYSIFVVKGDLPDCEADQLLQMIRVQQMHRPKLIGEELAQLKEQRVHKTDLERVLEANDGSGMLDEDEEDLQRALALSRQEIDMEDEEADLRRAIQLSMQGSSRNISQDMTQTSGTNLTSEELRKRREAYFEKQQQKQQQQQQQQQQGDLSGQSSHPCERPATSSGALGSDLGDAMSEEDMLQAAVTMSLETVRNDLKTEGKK
Method in brief: as §1

BAP1 = target: T2, BAP1 (UniProt Q92560)
T2 sequence (whole entry): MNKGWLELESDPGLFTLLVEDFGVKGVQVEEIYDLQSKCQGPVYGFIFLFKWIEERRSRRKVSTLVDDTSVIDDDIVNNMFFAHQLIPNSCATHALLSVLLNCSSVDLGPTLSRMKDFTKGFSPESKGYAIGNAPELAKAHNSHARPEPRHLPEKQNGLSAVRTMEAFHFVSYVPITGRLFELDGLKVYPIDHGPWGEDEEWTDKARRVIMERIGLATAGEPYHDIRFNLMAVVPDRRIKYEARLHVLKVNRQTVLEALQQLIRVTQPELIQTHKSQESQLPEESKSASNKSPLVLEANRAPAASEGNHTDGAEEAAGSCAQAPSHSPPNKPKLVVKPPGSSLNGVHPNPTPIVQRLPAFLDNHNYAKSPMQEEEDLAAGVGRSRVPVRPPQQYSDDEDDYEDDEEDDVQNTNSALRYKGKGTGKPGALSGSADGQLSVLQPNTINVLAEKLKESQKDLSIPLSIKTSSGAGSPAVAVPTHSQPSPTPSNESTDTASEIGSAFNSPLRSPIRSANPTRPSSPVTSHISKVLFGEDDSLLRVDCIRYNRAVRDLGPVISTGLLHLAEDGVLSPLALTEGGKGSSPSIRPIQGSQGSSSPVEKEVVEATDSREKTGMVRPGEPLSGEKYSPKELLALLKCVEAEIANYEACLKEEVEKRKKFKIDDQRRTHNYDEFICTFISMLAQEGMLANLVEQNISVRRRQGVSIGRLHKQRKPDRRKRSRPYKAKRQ
Method in brief: as §1

EIF3F = EIF3F (UniProt O00303)
Sequence of EIF3F (O00303 whole entry): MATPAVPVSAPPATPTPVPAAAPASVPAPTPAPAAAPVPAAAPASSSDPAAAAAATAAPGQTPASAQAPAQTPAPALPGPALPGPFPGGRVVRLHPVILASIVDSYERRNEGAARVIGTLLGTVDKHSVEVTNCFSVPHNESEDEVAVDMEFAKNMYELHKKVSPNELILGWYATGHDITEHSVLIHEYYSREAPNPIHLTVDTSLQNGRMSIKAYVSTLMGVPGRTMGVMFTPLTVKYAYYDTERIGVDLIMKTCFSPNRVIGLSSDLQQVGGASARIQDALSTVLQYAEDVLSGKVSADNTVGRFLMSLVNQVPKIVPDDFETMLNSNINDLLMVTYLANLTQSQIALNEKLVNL
Method in brief: as §1

EIF3H = EIF3H (UniProt O15372)
Sequence of EIF3H (O15372 whole entry): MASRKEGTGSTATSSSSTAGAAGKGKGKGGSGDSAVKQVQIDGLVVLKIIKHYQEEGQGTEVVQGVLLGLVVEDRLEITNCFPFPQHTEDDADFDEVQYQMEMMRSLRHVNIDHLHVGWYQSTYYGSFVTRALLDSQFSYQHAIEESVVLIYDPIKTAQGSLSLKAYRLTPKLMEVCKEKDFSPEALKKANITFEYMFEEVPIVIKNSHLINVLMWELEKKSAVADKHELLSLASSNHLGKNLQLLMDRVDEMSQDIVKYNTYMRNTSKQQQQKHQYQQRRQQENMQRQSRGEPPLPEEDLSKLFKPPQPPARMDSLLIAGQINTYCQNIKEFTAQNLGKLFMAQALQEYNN
Method in brief: as §1

FAM105A = target: T3, FAM105A (UniProt Q9NUU6)
T3 sequence (whole entry): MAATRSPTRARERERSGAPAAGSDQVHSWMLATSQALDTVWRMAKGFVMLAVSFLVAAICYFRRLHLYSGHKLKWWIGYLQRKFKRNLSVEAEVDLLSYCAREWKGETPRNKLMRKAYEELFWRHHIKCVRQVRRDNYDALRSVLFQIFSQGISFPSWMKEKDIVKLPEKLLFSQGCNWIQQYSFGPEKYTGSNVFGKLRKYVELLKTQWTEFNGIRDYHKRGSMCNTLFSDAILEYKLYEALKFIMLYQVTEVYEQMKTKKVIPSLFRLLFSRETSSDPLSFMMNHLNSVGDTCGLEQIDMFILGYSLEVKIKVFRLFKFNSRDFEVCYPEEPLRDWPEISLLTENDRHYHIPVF
Method in brief: as §1

OTUB1 = OTUB1 (UniProt Q96FW1)
Sequence of OTUB1 (Q96FW1 whole entry): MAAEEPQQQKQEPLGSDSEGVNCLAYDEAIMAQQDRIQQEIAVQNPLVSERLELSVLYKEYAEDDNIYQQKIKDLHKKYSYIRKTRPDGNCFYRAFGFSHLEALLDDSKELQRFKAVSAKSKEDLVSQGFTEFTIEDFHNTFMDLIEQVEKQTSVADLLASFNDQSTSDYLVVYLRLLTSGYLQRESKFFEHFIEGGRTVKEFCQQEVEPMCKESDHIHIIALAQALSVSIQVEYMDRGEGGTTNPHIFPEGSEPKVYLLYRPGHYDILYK
Method in brief: as §1

OTUD4 = target: T4, OTUD4 (UniProt Q01804)
T4 sequence (whole entry): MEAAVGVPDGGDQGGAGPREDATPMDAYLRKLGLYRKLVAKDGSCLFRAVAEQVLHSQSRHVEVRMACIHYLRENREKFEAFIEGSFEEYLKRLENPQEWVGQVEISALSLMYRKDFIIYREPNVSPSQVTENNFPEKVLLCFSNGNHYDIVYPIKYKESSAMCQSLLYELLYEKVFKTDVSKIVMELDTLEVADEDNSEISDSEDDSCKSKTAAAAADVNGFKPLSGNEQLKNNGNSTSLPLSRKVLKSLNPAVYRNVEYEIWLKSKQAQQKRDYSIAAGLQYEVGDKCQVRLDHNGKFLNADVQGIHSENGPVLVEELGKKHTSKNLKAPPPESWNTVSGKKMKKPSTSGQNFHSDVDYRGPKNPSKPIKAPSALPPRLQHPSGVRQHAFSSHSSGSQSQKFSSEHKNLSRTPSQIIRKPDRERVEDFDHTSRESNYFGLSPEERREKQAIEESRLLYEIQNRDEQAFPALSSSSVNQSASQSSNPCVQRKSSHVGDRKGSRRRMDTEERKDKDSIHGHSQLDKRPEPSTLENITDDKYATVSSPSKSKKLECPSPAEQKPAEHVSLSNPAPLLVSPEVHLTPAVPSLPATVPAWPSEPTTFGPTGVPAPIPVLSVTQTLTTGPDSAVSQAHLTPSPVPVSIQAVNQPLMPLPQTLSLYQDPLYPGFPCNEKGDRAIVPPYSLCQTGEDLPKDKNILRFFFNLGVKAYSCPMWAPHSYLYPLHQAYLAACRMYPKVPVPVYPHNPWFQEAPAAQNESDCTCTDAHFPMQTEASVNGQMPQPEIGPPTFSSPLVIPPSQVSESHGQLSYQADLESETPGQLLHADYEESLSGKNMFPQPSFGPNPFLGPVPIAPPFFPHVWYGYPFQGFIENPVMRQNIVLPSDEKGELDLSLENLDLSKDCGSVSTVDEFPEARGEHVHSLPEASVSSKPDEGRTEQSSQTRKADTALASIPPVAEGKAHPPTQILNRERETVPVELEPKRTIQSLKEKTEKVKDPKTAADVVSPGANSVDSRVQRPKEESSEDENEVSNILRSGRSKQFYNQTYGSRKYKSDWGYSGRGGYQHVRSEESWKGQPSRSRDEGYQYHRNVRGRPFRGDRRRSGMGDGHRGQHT
Method in brief: as §1

OTUD5 = target: T5, OTUD5 (UniProt Q96G74)
T5 sequence (whole entry): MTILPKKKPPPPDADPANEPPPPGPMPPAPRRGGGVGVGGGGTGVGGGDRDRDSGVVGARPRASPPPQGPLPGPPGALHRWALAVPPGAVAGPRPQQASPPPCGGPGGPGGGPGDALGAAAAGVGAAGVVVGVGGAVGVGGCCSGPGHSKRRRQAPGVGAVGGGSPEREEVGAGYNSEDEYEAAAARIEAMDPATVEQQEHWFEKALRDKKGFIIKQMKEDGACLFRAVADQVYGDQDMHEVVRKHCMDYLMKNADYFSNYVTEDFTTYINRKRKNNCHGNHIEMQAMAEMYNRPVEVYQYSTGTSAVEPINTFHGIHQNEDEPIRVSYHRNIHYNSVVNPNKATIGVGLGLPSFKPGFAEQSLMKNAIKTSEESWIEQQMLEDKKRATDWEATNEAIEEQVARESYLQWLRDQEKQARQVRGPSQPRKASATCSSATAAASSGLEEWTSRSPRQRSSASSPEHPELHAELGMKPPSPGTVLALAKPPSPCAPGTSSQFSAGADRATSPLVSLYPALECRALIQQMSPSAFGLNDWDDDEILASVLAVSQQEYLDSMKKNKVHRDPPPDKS
Method in brief: as §1

Measured: log2 ratio of Biotin-Ahx-Ub-VS probe labelling

NC(=O)C(Cc1ccccc1)NC(=O)CCl (centres undefined)
inactive: ALG13 0.0325 | ATXN3 -0.279 | EIF3F 0.127 | EIF3H -0.254 | FAM105A -0.0569 | OTUB1 0.128 | OTUD4 -0.451 | OTUD5 -0.216
active: BAP1 -2.01
